STK33 inh = inhibitors of human STK33 kinase. Q9BYT3. ADP-Glo luminescence, MBP substrate. inhibition, % at 12.5 µM. 27,000 tested, 0.44% active; in the data active = inhibition above about 20%; inconclusive = no clear call, values can overlap the other calls
Target sequence (Q9BYT3 whole entry, looked up): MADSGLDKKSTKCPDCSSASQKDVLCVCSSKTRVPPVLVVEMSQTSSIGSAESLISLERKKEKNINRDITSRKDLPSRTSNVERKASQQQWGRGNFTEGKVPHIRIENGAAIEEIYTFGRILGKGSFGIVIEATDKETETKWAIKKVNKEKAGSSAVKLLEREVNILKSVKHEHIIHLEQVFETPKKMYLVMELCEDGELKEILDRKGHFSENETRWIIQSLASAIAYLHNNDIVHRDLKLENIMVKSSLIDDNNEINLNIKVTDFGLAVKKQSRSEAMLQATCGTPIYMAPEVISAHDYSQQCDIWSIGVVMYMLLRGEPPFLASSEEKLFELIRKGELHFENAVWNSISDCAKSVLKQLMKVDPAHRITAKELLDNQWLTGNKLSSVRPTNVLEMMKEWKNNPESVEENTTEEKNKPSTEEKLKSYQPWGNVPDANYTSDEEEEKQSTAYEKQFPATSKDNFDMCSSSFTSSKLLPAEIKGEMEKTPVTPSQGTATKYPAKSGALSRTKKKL
NOMO-1 viab = STK33 inhibitor candidate reducing NOMO-1 cell viability; NOMO-1 AML viability, CellTiter-Glo luminescence, 72 h; inhibition, % (concentration not given with the values); 37,000 tested, 7.5% active; in the data active = inhibition above about 80%; inconclusive = no clear call, values can overlap the other calls
PD-1 reverse act = activators reversing PD-1 mediated T-cell inhibition; primary human CD4 T cells, PD-L1 beads, CellTiter-Glo 96 h; activation, % (concentration not given with the values); 29,000 tested, under 10 active; call rule not given here
Large screens that a line does not name were inactive. Only a selection was taken, and hits are over-represented in it overall.

CCOc1ccc(C)cc1S(=O)(=O)Nc1cccnc1	none
CC(C)NC(=O)Nc1ccc2c(c1)C(=O)N([C@@H](C)CO)C[C@@H](C)[C@@H](CN(C)Cc1ccc3c(c1)OCO3)O2	none
CCCc1nc2c(o1)N(C(=O)OCC)C(N)=C(C#N)C21CCNCC1	none
C[C@@H]1CN([C@H](C)CO)C(=O)Cc2cc(NC(=O)Nc3ccc(C(F)(F)F)cc3)ccc2O[C@@H]1CN(C)CC1CCCCC1	NOMO-1 viab inconclusive
O=C(Nc1ccc(Cc2ccc(O)c(NC(=O)c3ccccc3F)c2)cc1O)c1ccccc1F	none (no result: PD-1 reverse act)
C=CCn1c(=S)sc2c(Sc3nnc(-c4ccco4)o3)ncnc21	NOMO-1 viab 115 (no result: STK33 inh)
C[C@@H]1CN([C@H](C)CO)C(=O)c2cc(NC(=O)Nc3ccccc3)ccc2O[C@@H]1CN(C)C(=O)Nc1cccc2ccccc12	NOMO-1 viab 90.4 (no result: STK33 inh)
Cc1ccc(S(=O)(=O)Nc2ccc3c(c2)C(=O)N([C@H](C)CO)C[C@@H](C)[C@@H](CN(C)Cc2ccc(-c4ccccc4)cc2)O3)cc1	NOMO-1 viab 122 (no result: STK33 inh)
C/C=C/C1=C(Cl)C(=O)[C@@H](O)[C@@]1(O)C(=O)OC	NOMO-1 viab 108
CSc1nc(C)nc(N/C=C(\C#N)S(=O)(=O)c2ccc(C)cc2)n1	none (no result: STK33 inh)
C[C@H]1CN([C@@H](C)CO)C(=O)c2cccc(NC(=O)Nc3ccc(F)cc3)c2O[C@H]1CN(C)Cc1ccc2c(c1)OCO2	none (no result: STK33 inh)
O=C1c2ccccc2-c2c(NCCc3ccccc3)c(=O)[nH]c3cccc1c23	NOMO-1 viab 115 (no result: STK33 inh)
CCOC(=O)C1=NNCC1C(=O)OCC (stereo unspecified)	NOMO-1 viab 96.0 (no result: STK33 inh)
COc1ccc(C)cc1S(=O)(=O)N1CCC(C(=O)Nc2cccc(C(C)=O)c2)CC1	none (no result: PD-1 reverse act)
COc1c(C)c(OCC=C(C)C)cc(CO)c1CO	none
Cc1cc(Cl)ccc1NC(=O)CNS(=O)(=O)c1ccc(Br)cc1	none
COc1ccc(NC(=O)Nc2ccc3c(c2)C(=O)N([C@H](C)CO)C[C@H](C)[C@@H](CN(C)Cc2ccc(Cl)c(Cl)c2)OCCCC[C@@H](C)O3)cc1	none (no result: PD-1 reverse act)
C[C@H]1CN([C@@H](C)CO)C(=O)Cc2cc(NC(=O)Nc3cccc4ccccc34)ccc2O[C@H]1CN(C)C	none
C[C@@H]1CN([C@H](C)CO)C(=O)c2cccc(NC(=O)Nc3ccccc3)c2O[C@@H]1CN(C)CC1CCCCC1	none (no result: STK33 inh)
O=c1cc(Nc2ccc(Cl)cc2)nc(COc2ccccc2)[nH]1	none
O=[N+]([O-])c1cccc(NC(=S)NCc2cn(-c3ccccc3)nc2-c2ccccc2)c1	NOMO-1 viab 97
c1cncc(-c2nc3ccc4ccccc4c3c3c2CCCC3)c1	none (no result: STK33 inh)
C[C@@H]1CN([C@@H](C)CO)C(=O)c2cc(NC(=O)Nc3ccc(C(F)(F)F)cc3)ccc2O[C@H]1CN(C)CC1CCCCC1	NOMO-1 viab 118
CC1(C)C(=O)C=C[C@@]2(C)C1C=C[C@]1(C)C2CC[C@@]2(C)[C@H](c3ccoc3)OC(=O)C3OC321 (stereo partly specified)	NOMO-1 viab 107 (no result: PD-1 reverse act)
COc1ccc(-n2c(SCC(=O)Nc3ccc(C)c(C)c3)nnc2-c2ccccc2)cc1	none
COc1cc2oc(-c3ccccc3)cc(=O)c2c(OC)c1OC	none
OC(CCN1CCCCC1)(c1ccccc1)C1CCCCC1 (stereo unspecified)	none (no result: PD-1 reverse act)
CC1(C)NCCC12C(=O)N(Cc1ccccc1)c1ccccc12 (stereo unspecified)	NOMO-1 viab 120 (no result: STK33 inh)
O=C(CSc1nnc(-c2cccnc2)o1)c1ccc2c(c1)OCCO2	none
C[C@@H]1CN([C@@H](C)CO)C(=O)Cc2cc(N(C)C)ccc2O[C@@H]1CN(C)Cc1ccccc1	NOMO-1 viab 122 (no result: PD-1 reverse act)
CC(C)CC(=O)c1c(O)cc(O)cc1OC1OC(COC(=O)c2cc(O)c(O)c(O)c2)C(O)C(O)C1O (stereo unspecified)	none (no result: NOMO-1 viab, PD-1 reverse act)
CSc1ccc(C(Nc2cc(C)ccn2)c2ccc3ccc(C)nc3c2O)cc1 (stereo unspecified)	none (no result: PD-1 reverse act)
CCOc1ccccc1C(=O)Nc1ccc(S(=O)(=O)Nc2ccccn2)cc1	STK33 inh 24.5
O=S(=O)(c1ccccc1)c1nc(-c2cccs2)oc1NCC1CCCO1 (stereo unspecified)	none
C[C@H](CO)N1C[C@H](C)[C@@H](CN(C)Cc2ccc3c(c2)OCO3)Oc2c(NC(=O)c3ccc(-c4nccs4)cc3)cccc2C1=O	none (no result: STK33 inh)
CCOC(=O)c1ccc(COC(=O)c2ccc3ccccc3c2O)o1	none
COc1ccc(S(=O)(=O)N(C)C[C@@H]2Oc3c(NC(=O)Nc4ccc(C(F)(F)F)cc4)cccc3C(=O)N([C@@H](C)CO)C[C@H]2C)cc1	none (no result: STK33 inh)
O=C1N=c2ccccc2=N/C1=N\C(=S)Nc1ccccc1	NOMO-1 viab 122 (no result: STK33 inh)
COc1cc(O)cc(OC)c1OC	NOMO-1 viab 106.9 (no result: PD-1 reverse act)
CC1(C)Cc2ccccc2C(Nc2nc(-c3ccccc3)cs2)=N1	none (no result: STK33 inh)
CCOC(=O)c1sc(NC(=O)c2cnccn2)c(C(=O)OC)c1C	none
COc1ccc(S(=O)(=O)Nc2ccc3c(c2)C(=O)N([C@@H](C)CO)C[C@@H](C)[C@@H](CN(C)Cc2ccc(Oc4ccccc4)cc2)O3)cc1	NOMO-1 viab 113 (no result: STK33 inh, PD-1 reverse act)
CC(C)c1ccc(NC(=O)CSc2n[nH]c(-c3ccccc3Cl)n2)cc1	none
C[C@H](CO)N1C[C@H](C)[C@@H](CN(C)Cc2ccc(C(=O)O)cc2)Oc2c(NC(=O)Nc3cccc4ccccc34)cccc2C1=O	none (no result: STK33 inh)
Cc1ccc(S(=O)(=O)/C(C#N)=C/Nc2cc(C(F)(F)F)cc(C(F)(F)F)c2)cc1	NOMO-1 viab 89 (no result: STK33 inh)
CC1(C)CC(NC(=O)N2c3ccccc3CCc3ccccc32)CC(C)(C)N1	none (no result: STK33 inh)
COc1cc(-c2nnc(SCC(N)=O)n2C)cc(OC)c1OC	none (no result: PD-1 reverse act)
COc1ccc(CN2C(=O)C(O)(CC(=O)c3c(C)n[nH]c3C)c3ccccc32)cc1OC (stereo unspecified)	none
CC(O)c1cncc2c(=O)n3c(cc12)-c1[nH]c2ccccc2c1CC3 (stereo unspecified)	STK33 inh inconclusive
C[C@@H]1CN([C@H](C)CO)C(=O)c2cc(NC(=O)Nc3ccccc3)ccc2O[C@@H]1CN(C)Cc1ccc(Oc2ccccc2)cc1	none (no result: STK33 inh)
CCOC(=O)c1nonc1N	none (no result: STK33 inh)
COc1cc2c(cc1NC(=O)COc1ccc(Br)cc1Cl)oc1ccccc12	NOMO-1 viab 128
CS(=O)(=O)N(CC(=O)Nc1ccc(Cl)c(Cl)c1)c1ccc(Br)cc1	NOMO-1 viab 115
O=C(O)CCNc1ncnc2c1oc1ccccc12	none
O=C1C=CC(=O)N1c1ccccc1	NOMO-1 viab 113.7 (no result: STK33 inh)
